Measurements as given in PubChem BioAssay AID463173 (ICCB-Longwood Screening Facility, Harvard Medical School, 2010).
The whole screen tested about 52,000 compounds, of which about 4,300 (8.3%) were called active. Many of the other results were omitted from the sample, so actives are more common in it than they were. Unmarked numbers belong to inactive results. Cut-off read from the data, not from the text of the source: active = survival mostly below about 52% (no sharp cut-off); inactive = mostly above about 56%.

Tested on: DeltatarO mutant
Assay: S. aureus survival, RN4220 and DeltatarO strains – OD600, teichoic acid synthesis inhibitors, primary screen (AID 463173)
Conditions: S. aureus RN4220 wild type/DeltatarO growth, OD600, 18 h, hits give low values, screened at 18.75 µg/mL (by protocol)

Compound | survival
COc1ccc(-c2noc(CCC(=O)Nc3ccc(C(F)(F)F)cc3)n2)cc1 | 86%
COc1ccc(CCn2nnnc2CN2CCN(Cc3ccccc3)CC2)cc1OC | 82%
COc1ccc(Br)c(C(=O)Nc2cc3c(cc2N2CCOCC2)n(C)c(=O)n3C)c1 | 82%
CCN(C(=O)c1cc2c(Cl)nc3ccccc3c2s1)c1cccc(Cl)c1 | 60%
CCn1c(=O)c2cc(C(=O)N(C)c3cc(C)ccc3C)sc2c2ccccc21 | 105%
Cc1ccc(-c2nnc(SCC(=O)c3ccc(Cl)cc3)n2-c2ccccc2)cc1 | 85%
Nc1nonc1-c1nc2ccccc2n1CC(=O)Nc1cccc(C(F)(F)F)c1 | 95%
COc1ccc2c(Sc3ccc(Cl)cc3)c(C(=O)N3CCC(C)CC3)[nH]c2c1 | 64%
Cn1c(C(C(=O)NCC2CCCO2)N(Cc2ccc(F)cc2)C(=O)Cn2nnc3ccccc32)nc2ccccc21 (stereo unspecified) | 95%
CCn1nc(C)c(CCN(C)C(=O)Nc2cc(OC)c(OC)c(OC)c2)c1C | 89%
Cc1nnc(NCc2ccccc2)c2c1nnn2Cc1ccccc1Cl | 92%
O=C(Cc1ccccc1)NC1CCS(=O)(=O)C1 (stereo unspecified) | 97%
Cc1ccccc1OCC(=O)N(Cc1ccc(C(C)C)cc1)C1CCS(=O)(=O)C1 (stereo unspecified) | 31% (active)
Cc1ccc(NC(=O)Cn2c(=O)n(-c3ccccc3)c(=O)c3ccc(C(=O)NCc4ccc5c(c4)OCO5)cc32)cc1 | 114%
CC(=O)c1cc2c(cc1N/C(=N/S(=O)(=O)c1ccccc1)c1ccc(Cl)cc1)OCO2 | 0% (active)
Cc1cccc(C)c1NC(=O)C(=O)NCC(c1ccc2c(c1)OCO2)N1CCN(C)CC1 (stereo unspecified) | 88%
O=C(NCc1ccccc1)C1CCN(S(=O)(=O)Cc2ccccc2)CC1 | 98%
CC(C)n1nc(CC(=O)O)c2ccccc2c1=O | 79%
CC1CCN(S(=O)(=O)c2ccc3c(c2)CCN3C(=O)Nc2ccc(Br)cc2F)CC1 | 74%
CCCCC1CCC(CCCC(C)CCC(=O)O)CC1 (stereo unspecified) | -4% (active)
Cn1nc(C(=O)N2CCN(c3ccccc3F)CC2)c2c1-c1ccccc1SC2 | 32% (active)
CCn1cc(C(=O)NCc2ccc(Cl)cc2)c(=O)c2cc(S(=O)(=O)N3CCc4ccccc4C3)ccc21 | 64%
Cc1cc(OCCCn2c(CCNC(=O)C3CCCCC3)nc3ccccc32)ccc1Cl | 4% (active)

Compound | survival
COc1cccc(-c2cc(C(=O)Nc3ccn(Cc4ccc(C)cc4)n3)no2)c1 | 33% (active)
CC(C)c1noc(-c2ccccc2OCC(=O)Nc2ccccc2[N+](=O)[O-])n1 | 44% (active)
Cn1nnnc1SCCCNCc1ccccc1OCc1ccc(F)cc1 | 57% (active)
Cc1cc(C)cc(NC(=O)NCc2noc3ccccc23)c1 | 52%
CC(=O)N1CCc2c(sc(NC(=O)CSc3ccccc3)c2-c2nc3ccccc3s2)C1 | 109%
CCCCOc1cccc(C(=O)Nc2sc3c(c2C(=O)OCC)CCCC3)c1 | 53%
CCOC(=O)c1ccc(NC(=O)CCc2c(C)nc3c(c(C)nn3C(C)(C)C)c2C)cc1 | 55% (active)
S=c1[nH]nc(CCCOc2ccc(Cl)cc2Cl)o1 | 54%
C#CCOc1c(Br)cc(C2C(C(=O)OC)=C(C)NC3=C2C(=O)c2ccccc23)cc1OCC (stereo unspecified) | 62%
C[N+](C)(C)CC(O)COc1ccccc1 (stereo unspecified) | 82%
COc1ccc(C2=NC(C)(C)N(CC(=O)Nc3ccc(F)c(F)c3)C2=O)cc1 | 92%
Cc1cc(C)cc(NC(c2nnc(-c3cccc(F)c3)o2)c2ccc(F)cc2Cl)c1 (stereo unspecified) | 48%
COc1ccccc1-c1cc(C(F)(F)F)nc(S(=O)(=O)CCCC(=O)Nc2cc(C)ccc2O)n1 | 47% (active)
CCC1CCCCN1CCCNC(=O)c1c(O)nc2cc(C)ccn2c1=O (stereo unspecified) | 80%
Cc1ccc2onc(CC(=O)Nc3cc(F)ccc3F)c2c1 | 48%
CC(C)c1cnc2c(c1SCC(=O)Nc1cccc(F)c1)c(=O)n(C)c(=O)n2C | 81%
COc1cccc(-c2ccc3c(N)c(C(=O)Nc4ccc(C)c(F)c4)sc3n2)c1 | 95%
Cc1ccc(Cn2cnc3nc4c(cc3c2=O)CC(C)CC4)cc1 (stereo unspecified) | 20% (active)
Cc1ccc2nc(Nc3cccc(Cl)c3C)c(-n3nc(C)cc3C)nc2c1 | 123%
COc1ccc(-c2c(C)nn3c(C(F)(F)F)cc(-c4ccccc4)nc23)cc1OC | 57%
CC(=O)c1ccc(Oc2nc(C)nc3c2oc2ccccc23)cc1 | 92%
COC(=O)c1cc(NC(=O)Cn2nc(-c3ccc(C)c(C)c3)ccc2=O)cc(C(=O)OC)c1 | 65%
Cc1ccc2c(=O)cc(C(=O)Nc3ccc(S(=O)(=O)N(C)c4ccccc4)cc3)oc2c1C | 50% (active)

Compound | survival
CCOc1ccccc1N1CC(c2nc3ccccc3n2CCOc2ccccc2)CC1=O (stereo unspecified) | 32% (active)
CC(C)c1ccc(NC(=O)CSC2=Nc3ccccc3C3=NC(CCC(=O)NC4CCCCC4)C(=O)N23)cc1 (stereo unspecified) | 88%
O=C(CSc1nnc(-c2ccc(Cl)cc2)o1)N1CCc2ccccc21 | 96%
Cn1c(=O)[nH]c(=O)c2c1nc(NCCO)n2CC(O)COc1ccccc1 (stereo unspecified) | 165%
CC(NC1=NCCN1)C(=O)O (stereo unspecified) | 97%
CC(=O)Nc1ccc(S(=O)(=O)N2CCC(NC(=O)Nc3cccc(F)c3)CC2)cc1 | 91%
CC(C)(C)OC(=O)N1CCC(c2c(C(=O)N3CCN(c4ccccn4)CC3)cnn2-c2ccc(F)cc2F)CC1 | 79%
Cc1ccc(CNC(=O)c2c(C)oc3ncnc(N4CCOCC4)c23)cc1 | 17% (active)
COc1ccccc1Nc1nc2ccc(Cl)cc2nc1-n1nc(C)cc1C | 133%
Cc1cc(=O)n2nc(N3CCC(C(=O)Nc4ccc(Br)cc4F)CC3)sc2n1 | 94%
CCOC(=O)c1c(NC(=O)c2nc(SCC)ncc2Cl)sc(C(C)=O)c1C | 75%
CCOC(=O)c1c(-c2ccccc2)oc2ccc(OCc3ccccc3Br)cc12 | 38% (active)
COc1cc(C(=O)Nc2ccc3oc(-c4ccc(C)c(Br)c4)nc3c2)cc(OC)c1OC | 93%
Cc1ccc(C)c(N2CCN(C3=C(c4ccccc4)C(=O)c4ccccc43)CC2)c1 | 100%
COc1ccc(NC(=O)c2c(NC(=O)c3cccc(C)c3)sc3c2CCC3)cc1 | 64%
O=C(CSc1nc2ccccc2n1Cc1ccccc1F)NCc1ccccc1 | 97%
Cc1ccc(-c2cc(C(F)F)n3ncc(C(=O)Nc4cn(C)nc4C)c3n2)cc1 | 89%
O=C(NCc1ccc(F)cc1)c1cc(-c2ccc(Cl)cc2)n[nH]1 | 85%
Cc1cccc(OCC(=O)N2CCC(c3nc4ccccc4o3)CC2)c1C | 81%
COc1ccc(Nc2oc(-c3ccc(COc4cccc(C)c4)o3)nc2C#N)cc1 | 109%
O=C(CSc1nccn1-c1ccc(F)cc1)Nc1ccc(OC(F)(F)F)cc1 | 78%
COc1ccc2c(C)c(CCC(=O)NCCc3ccc(OC)c(OC)c3)c(=O)oc2c1 | 88%
Clc1ccccc1-c1nnc(COc2ccccc2)o1 | 50%

Compound | survival
Cc1nc2c(-c3ccccc3)c(C)nn2c(C)c1CCC(=O)NCc1cccc(Cl)c1 | 109%
COc1ccc(NC(=O)C2CCN(S(=O)(=O)c3ccc4c(c3)CCCC(=O)N4)CC2)cc1Cl | 78%
CCS(=O)(=O)N1CCc2cc(C(=O)Nc3cccc(Cl)c3C)ccc21 | 86%
Cc1ccc(N2CC(NC(=O)c3ccc(Br)o3)CC2=O)cc1C (stereo unspecified) | 37% (active)
COc1ccccc1CNC(=O)CSc1nc2nc(C)c(Cc3ccccc3C)c(C)n2n1 | 118%
Cc1ccc(Cl)cc1-n1ncc2c(Nc3cccc(C)c3C)ncnc21 | 82%
COc1ccc(-c2oc3ncn4nc(-c5ccccc5Br)nc4c3c2-c2ccc(OC)cc2)cc1 | 77%
CCN(CC)c1ccc(-n2nc3cc(C)c(NC(C)=O)cc3n2)cc1 | 92%
COc1ccc(-c2noc(CCC(=O)Nc3cccc(C)c3C)n2)cc1OC | 69%
CCc1nn2c(=O)cc(COC(=O)c3ccc(NC(=O)CCc4ccccc4)cc3)nc2s1 | 99%
CCOc1ccc(CC(=O)Nc2c(C(=O)c3ccc(Cl)cc3)oc3ccccc23)cc1OCC | 48%
COc1ccc(NC(=O)c2oc3ccc(S(=O)(=O)N4CCC5(CC4)OCCO5)cc3c2C)cc1Cl | 80%
CCCCCn1c(CCCNC(=O)c2ccccc2OC)nc2ccccc21 | 53%
Cn1c(CNc2nc(-c3ccccc3)cs2)nnc1SCC(=O)c1ccccc1 | 51% (active)
Cc1ccc(-c2nc(S(=O)(=O)c3ccc(F)cc3)c(N3CCN(c4ccccc4)CC3)o2)cc1 | 72%
CCN(c1ccccc1)S(=O)(=O)c1ccc(NC(=O)c2cc(=O)c3ccccc3o2)cc1 | 63%
COc1cc(Cl)c(C)cc1NC(=O)c1cc2c(Cl)nc3ccc(C)cc3c2s1 | 64%
CCOC(=O)c1cnc2c(C)c(Cl)ccc2c1NCCc1ccccc1 | -3% (active)
COc1cccc(CNC(=O)CSc2nc3ccccc3nc2Cc2ccc(C)cc2)c1OC | 74%
O=C(CCC1N=C2c3ccccc3N=C(SCc3ccc(F)cc3)N2C1=O)NCc1cccs1 (stereo unspecified) | 135%
COc1cc2c(cc1NC(=O)COc1ccc(Br)c(C)c1)oc1ccccc12 | 49%
Cc1ccc(NC(=O)Cn2c(=O)n(Cc3ccco3)c(=O)c3ccccc32)cc1 | 78%
